GPR151 ag: human GPR151 activation; AID 1508602; PathHunter beta-arrestin GPR151 cells, luminescence; 650,000 tested, 1% active; activation, % at 11.2 µM; in the data active = activation above about 4.9%;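 also: 0% = median of compound wells and 100% = cells with positive control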
TEAD-YAP inh: TEAD-YAP interaction inhibition | HEK-TIYL cells, TEAD-Gal4/YAP UAS-luciferase luminescence | inhibition, % at 9.12 µM | 640,000 tested, 1.4% active | AID 1259422; in the data active = inhibition above about 32%;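 also: 0% = median of test compound wells and 100% = reference inhibitor wells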
MITF inh: human MITF inhibition, primary screen. AlphaScreen MITF homodimerization, bead proximity signal. inhibition, % at 2.6 µM. 650,000 tested, 0.91% active. AID 1259374; in the data active = inhibition above about 50%;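 also: 0% = vehicle wells with protein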
FBW7 act: activators of human E3 ligase FBW7; AID 1259310; AlphaScreen FBW7–phospho-cyclin E peptide binding, activator screen; normalized activity (activation), % at 26.1 µM; 650,000 tested, 0.13% active; in the data active = normalized activity above about 1.9%;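 also: purified mutant Fbw7 with reduced substrate affinity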
Target sequence (Q969H0 whole entry, looked up): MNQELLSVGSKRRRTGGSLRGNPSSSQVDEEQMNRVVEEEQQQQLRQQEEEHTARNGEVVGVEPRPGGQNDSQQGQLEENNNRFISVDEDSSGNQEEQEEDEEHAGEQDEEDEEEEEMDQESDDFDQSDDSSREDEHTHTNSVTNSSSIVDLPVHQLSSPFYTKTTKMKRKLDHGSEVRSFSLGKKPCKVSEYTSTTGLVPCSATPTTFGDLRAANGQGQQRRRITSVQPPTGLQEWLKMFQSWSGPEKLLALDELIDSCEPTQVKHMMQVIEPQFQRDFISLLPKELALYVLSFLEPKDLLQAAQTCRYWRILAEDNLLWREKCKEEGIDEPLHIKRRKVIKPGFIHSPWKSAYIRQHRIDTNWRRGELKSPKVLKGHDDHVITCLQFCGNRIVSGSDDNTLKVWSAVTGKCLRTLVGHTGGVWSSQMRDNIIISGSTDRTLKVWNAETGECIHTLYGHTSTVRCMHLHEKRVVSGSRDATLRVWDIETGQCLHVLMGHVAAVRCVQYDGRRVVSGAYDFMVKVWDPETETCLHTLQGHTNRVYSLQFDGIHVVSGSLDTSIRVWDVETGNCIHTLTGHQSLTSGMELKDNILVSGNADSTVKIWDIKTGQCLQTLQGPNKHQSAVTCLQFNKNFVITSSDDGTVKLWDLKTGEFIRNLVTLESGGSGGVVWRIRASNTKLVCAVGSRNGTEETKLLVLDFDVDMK
GPR151 conf act: confirmation of human GPR151 activators. shares compounds with GPR151 ag. GPR151 PathHunter beta-arrestin cells, luminescence, 90 min; % of EA-reagent control over plate median. activation, % at 11.2 µM. 6,700 tested, under 10 active;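 active = mean percent activation across replicates above the confirmation screen cutoff of 4.91%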
GPR119 ag: activates human GPR119 in a GPR151 counter-screen; shares compounds with GPR151 ag; GPR119 PathHunter beta-arrestin cells, luminescence, 90 min; 0 = compound-well median, 100 = enzyme-acceptor control; activation, % at 11.2 µM; 6,700 tested, 0.3% active;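 active = mean percent activation in the counterscreen above 29.09%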;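 also: counterscreen on off-target GPR119 to flag nonselective hits from the GPR151 activator screen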
Starred values were filed as active, the others as inactive; x = no result given; ! = not confirmed by another sample. An excerpt weighted towards active compounds, which were near 3.4% of everything screened.

SMILES	GPR151 ag	TEAD-YAP inh	MITF inh	FBW7 act	GPR151 conf act	GPR119 ag
CC(C)(C)C(=O)COC(=O)c1cccc(S(=O)(=O)N2CCCC2)c1	1	3	4	0	x	x
CCN(CC)C(=O)c1cn(CCC#N)nc1-c1ccc(OC)c([N+](=O)[O-])c1	21*	-3	7	0	1	5
Cc1ccc(N(CC(=O)Nc2ccccc2C(C)C)S(C)(=O)=O)cc1	6.5*	2	10	0	1	5
O=C(Nc1ccc2c(c1)OCO2)c1cc(-c2ccccc2F)no1	5.2*	-26	12	0	0	5
CCOC(=O)C1=C(C)N=c2s/c(=C\c3cccc(OC)c3OC)c(=O)n2C1c1ccccc1OC (stereo unspecified)	0	4	1	0	x	x
Cc1nn2c(N)c(-c3ccc(Cl)cc3)cnc2c1-c1ccccc1	0	4	16	1	x	x
COc1cccc(NC(=O)c2ccc(-c3ccsc3)nc2N2CCOCC2)c1	9.3*	-10	3	0	1	4
Brc1ccc(C2Oc3ccccc3C3CC(c4ccccc4)=NN32)cc1 (stereo unspecified)	0	-29	-6	0	x	x
O=C(c1cccc(F)c1)N1CCN(Cc2ccccc2[N+](=O)[O-])CC1	-1	2	22	0	x	x
O=C(O)c1cccc(-c2ccc(/C=N/n3cnnc3)o2)c1	2	0	19	0	x	x
Cc1cnc(-c2c(C)nn(C)c2C)nc1NCCc1ccc(O)cc1	5.7*	-1	1	0	1	5
CCOC(=O)C(=O)Nc1ncc(Cl)s1	5.4*	11	4	0	0	6
CC(=O)c1ccc(S(=O)(=O)N(C2=NCCCS2)c2ccc(F)cc2)cc1	0	-8	-14	0	x	x
COc1ccc(NS(=O)(=O)c2ccc(Br)c(C(=O)Nc3ccccc3)c2)cc1	6.2*	0	3	0	0	12
CC1(C)CC(=O)C2=C(C1)N(c1ccccc1)C(=O)CC2c1ccccc1 (stereo unspecified)	6.8*	2	13	0	0	-7
COc1ccccc1C(=O)NC(=S)Nc1ccc(Br)c(C)n1	5.2*	-3	10	0	0	4
O=C(Nc1cccc(-c2cn3ccsc3n2)c1)c1ccco1	2	-16	14	0	x	x
CC1=C(C(=O)OCC2CCCO2)C(c2cccc([N+](=O)[O-])c2)C2=C(CCCC2=O)N1 (stereo unspecified)	6.1*	8	4	0	0	8
Cc1nn(C)c(C)c1-c1ccc2nc(C(C)C)[nH]c(=O)c2c1	5.6*	3	-10	0	-1	1
Cc1ccc(-c2ccccc2)n1-c1ccc(C(=O)O)cc1	-2	-9	0	0	x	x
Cc1c(Cl)cccc1NC(=O)C(=O)NCCO	5.2*	-11	-2	0	0	3
COc1ccc(OCC(=O)Nc2ccccc2CO)cc1	9.2*	-15	3	0	0	-4
CC(=O)Nc1ccc(C(C(F)(F)F)(C(F)(F)F)C(F)(F)F)cc1[N+](=O)[O-]	5.0*	-8	3	0	0	-5
Nc1ncc(N=Nc2cc(C(=O)O)ccc2Cl)s1	-2	3	9	0	x	x
COCCCN1C(=O)C2C(C(=O)Nc3cccc(SC)c3)C3C=CC2(O3)C1C(=O)NC1CCCCC1 (stereo unspecified)	5.8*	-8	11	0	0	1
SMILES	GPR151 ag	TEAD-YAP inh	MITF inh	FBW7 act	GPR151 conf act	GPR119 ag
COc1cccc(NC(=O)c2ccc(-c3cccc(OC)c3)nc2N2CCOCC2)c1	1	-13	15	0	x	x
Cc1ccc(NC(=O)CO/N=C(\N)c2nonc2N)cc1	5.9*	7	8	0	1	-6
COc1ccccc1C(=O)Oc1coc(CSc2nc(C)cs2)cc1=O	7.5*	10	-13	0	-1	-5
O=C(CCCn1c(SCc2cccc([N+](=O)[O-])c2)nc2ccccc2c1=O)NCc1ccco1	0	3	4	0	x	x
CCOC(=O)C1CCN(Cc2ccccc2[N+](=O)[O-])CC1	2	8	17	0	x	x
Cc1ccc(C(C)C)c(OCCn2c(=O)c3cc4c(=O)n(CCOc5cc(C)ccc5C(C)C)c(=O)c4cc3c2=O)c1	1	3	-8	0	x	x
N#CC1=C(N)Oc2n[nH]c(-c3cccc([N+](=O)[O-])c3)c2C1c1ccc(Cl)c(Cl)c1 (stereo unspecified)	7.9*	3	5	0	-1	-6
S=C(NCc1ccncc1)Nc1cccc(Cl)c1	1	3	-14	0	x	x
CC(C(=O)Nc1cccc(C(F)(F)F)c1)N(c1ccc(Cl)cc1)S(C)(=O)=O (stereo unspecified)	6.8*	-4	-12	0	0	0
COCCN(CCOC)S(=O)(=O)c1ccc(C(=O)Nc2nc(-c3ccncc3)cs2)cc1	8.8*	-3	-9	0	1	13
COc1ccc(NC(=O)c2cc3ccc(OC)cc3oc2=Nc2ccc(C(=O)O)cc2)c(OC)c1	11*	16	-9	0	0	15
CC(NC(=O)COc1ccccc1)C(=O)N1CCN(C)CC1 (stereo unspecified)	0	-4	3	0	x	x
COc1ccccc1N1CCN(S(=O)(=O)c2ccc(Br)cc2C)CC1	8.5*	-7	-17	0	0	-7
CCOC(=O)C1=C(C)NC2=C(C(=O)CC(c3ccc(OC)c(OC)c3)C2)C1c1ccccc1Cl (stereo unspecified)	-2	-15	-9	1	x	x
COc1cc(/C=c2\sc3nc4cc(C)c(C)cc4n3c2=O)ccc1OC(C)C	2	3	0	0	x	x
COc1ccc(Cl)cc1NC(=O)c1cc(S(=O)(=O)N2CCCCCC2)ccc1F	5.7*	2	-6	0	0	-9
CS(=O)(=O)Nc1cc(C(F)(F)F)ccc1Cl	-1	-8	2	0	x	x
COc1ccc(-c2nc(N3CCC(C)CC3)c3ccccc3n2)cc1OC	1	-1	0	0	x	x
CN(C)c1ccc(NC2CC(=O)N(c3cccc(Cl)c3)C2=O)cc1 (stereo unspecified)	0	4	18	0	x	x
Cc1nc2ccccc2c(=O)n1-c1cccc(NC(=O)c2cc3ccccc3oc2=O)c1	-1	-2	-6	0	x	x
Cc1ccccc1-n1c(=S)sc2c(=O)n(-c3ccccc3)c(SCC(=O)c3ccccc3)nc21	1	-10	15	0	x	x
COc1ccc(Cl)cc1NC(=O)Nc1cccc([N+](=O)[O-])c1C	8.3*	8	18	0	2	-1
O=C(COc1ccc(Br)cc1)Nc1ccc(Cl)cn1	11*	-40	8	0	0	14
O=C(O)CCC(NCC(O)Cn1c2ccccc2c2ccccc21)C(=O)O (stereo unspecified)	5.6*	2	-16	0	2	16
Cc1ccc(S(=O)(=O)Nc2ccc3c(c2)C(=O)NC3=O)c(C)c1	0	4	15	0	x	x
O=[N+]([O-])c1ccc(Sc2nnc(Cc3ccccc3)n2-c2ccccc2)nc1	-1	10	11	0	x	x
